Our source for the growth inhibition values is PubChem BioAssay (NCI).

Compounds without any hit were thinned out: in the full panel of roughly 79,000, 15% have a hit. A number with no mark means an inactive call. Activity calls are given as the source filed them. Rule as the data show it: active = growth inhibition above about 70%; inactive = the rest.

The nature of test [1]: NCI Yeast Anticancer Drug Screen. Data for the rad50 strain (AID 155).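 Also: 0% = growth of vehicle-only cultures of the same strain.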 The note with it: S. cerevisiae rad50 strain growth inhibition, hits give high values. The method, boiled down: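 Compounds were tested on a yeast strain with an engineered DNA damage repair alteration; the reported value is growth inhibition normalised to vehicle treatment.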
Test [2] is described as follows: NCI Yeast Anticancer Drug Screen. Data for the mec2-1 strain (AID 157). The settings on record: S. cerevisiae mec2-1 strain, hits give high values. The method, boiled down:
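Growth inhibition is read against vehicle-treated controls after compound exposure of the mec2-1 yeast strain, which is defective in DNA damage repair or cell cycle control.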

Test [3] in a line: NCI Yeast Anticancer Drug Screen. Data for the sgs1 mgt1 strain (AID 161).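 Also: 0% = growth of cultures given vehicle only.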 The note with it: S. cerevisiae sgs1 mgt1 strain, hits give high values. The method, boiled down: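 This yeast growth screen uses a strain with defined DNA-repair lesions; compound-treated growth is compared with vehicle-treated growth.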
Test [4] is described as follows: NCI Yeast Anticancer Drug Screen. Data for the cln2 rad14 strain (AID 165).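 Also: 0% = growth equal to vehicle treated cultures.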 The note with it: S. cerevisiae cln2 rad14 strain, hits give high values. The method, boiled down: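 Growth inhibition, relative to vehicle-treated controls, is the read-out. The test organism is a yeast strain with defined genetic alterations, cln2 rad14.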
Test [5] in a line: NCI Yeast Anticancer Drug Screen. Data for the bub3 strain (AID 167). The note with it: S. cerevisiae bub3 mutant strain, hits give high values. The method, boiled down:
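Growth of a checkpoint-deficient yeast mutant is measured after compound exposure. Values represent inhibition relative to vehicle.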

Test [6] can be described thus: NCI Yeast Anticancer Drug Screen. Data for the mlh1 rad18 strain (AID 175). The note with it: S. cerevisiae mlh1 rad18 strain growth inhibition, hits give high values. The method, boiled down:
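Cells of a genetically altered yeast strain, deficient in DNA damage repair, were treated with compound. Their growth was then compared with that of vehicle-treated cultures to give inhibition.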

Setting [7] is: at 5.0 µM (retest, dose inferred, filed as 0.5).
Setting [8] is: at 50.0 µM (retest, dose inferred, filed as 5.0).

For the compound `CC(=O)/C(=C\c1ccco1)C(=O)Nc1ccccc1`, the growth inhibition was 2% in test [1] (setting [7]); 23% in test [1] (setting [8]); 73.1% (active) in test [1] (at 50.0 µM); 0% in test [2] (setting [7]); 21% in test [2] (setting [8]); 48.2% in test [2] (at 50.0 µM). For the same compound, the growth inhibition was 13% in test [3] (setting [7]); 26% in test [3] (setting [8]); 80.2% (active) in test [3] (at 50.0 µM); 6% in test [4] (setting [7]); 23% in test [4] (setting [8]); 92.4% (active) in test [4] (at 50.0 µM). For the same compound, the growth inhibition in test [5] (setting [7]) is -4%; in test [5] (setting [8]), 58%; in test [5] (at 50.0 µM), 91.2% (active); in test [6] (setting [7]), 6%; in test [6] (setting [8]) it was 37%; in test [6] (at 50.0 µM), 94.7% (active).
`Nc1nc(-c2ccccc2)nc(Cl)c1I`: the growth inhibition in test [1] (setting [7]) is 0%; in test [1] (setting [8]), 17%; in test [1] (at 50.0 µM), 74.7% (active); in test [2] (setting [7]), -3%; in test [2] (setting [8]), 24%; in test [2] (at 50.0 µM) it was 28.9%. The growth inhibition in test [3] (setting [7]) is 3%; in test [3] (setting [8]) it was 43%; in test [3] (at 50.0 µM), 78% (active); in test [4] (setting [7]) it was 3%; in test [4] (setting [8]), 21%; in test [4] (at 50.0 µM), 15.6%. Further, the growth inhibition in test [5] (setting [7]) was -10%; in test [5] (setting [8]), 16%; in test [5] (at 50.0 µM), -5.25%; in test [6] (setting [7]), -4%; in test [6] (setting [8]) it was 21%; in test [6] (at 50.0 µM), 81.4% (active).
Turning to `N#CC12CC3=C(N=C1NC1=C(CCc4ccccc41)C2)c1ccccc1CC3` (stereo not given), the growth inhibition in test [1] (setting [7]) was 24%; in test [1] (setting [8]) it was 51%; in test [1] (at 50.0 µM) it was 57.8%; in test [2] (setting [7]) it was 19%; in test [2] (setting [8]), 34%; in test [2] (at 50.0 µM), 42.8%. The growth inhibition in test [3] (setting [7]) is 20%; in test [3] (setting [8]) it was 44%; in test [3] (at 50.0 µM), 48.5%; in test [4] (setting [7]) it was 18%; in test [4] (setting [8]) it was 29%; in test [4] (at 50.0 µM) it was 17.9%. For the same compound, the growth inhibition is 23% in test [5] (setting [7]); 45% in test [5] (setting [8]); 51.1% in test [5] (at 50.0 µM); 20% in test [6] (setting [7]); 60% in test [6] (setting [8]); 24.6% in test [6] (at 50.0 µM).
As to `CC(C)(CC(=O)NNc1ccccc1)C(=O)O`, the growth inhibition in test [1] (setting [7]) is 7%; in test [1] (setting [8]), 72% (active); in test [1] (at 50.0 µM), 57.6%; in test [2] (setting [7]) it was 4%; in test [2] (setting [8]), 61%; in test [2] (at 50.0 µM), 20.2%. Also, the growth inhibition was 14% in test [3] (setting [7]); 60% in test [3] (setting [8]); 72% (active) in test [3] (at 50.0 µM); 19% in test [4] (setting [7]); 82% (active) in test [4] (setting [8]); 79.2% (active) in test [4] (at 50.0 µM). Besides, the growth inhibition is 22% in test [5] (setting [7]); 94% (active) in test [5] (setting [8]); 89.5% (active) in test [5] (at 50.0 µM); 32% in test [6] (setting [7]); 95% (active) in test [6] (setting [8]); 85.8% (active) in test [6] (at 50.0 µM).
For the compound `CSc1c(C)n([O-])c2cc(Cl)c(Cl)cc2[n+]1=O`, the growth inhibition in test [1] (setting [7]) is 20%; in test [1] (setting [8]), 94% (active); in test [1] (at 50.0 µM) it was 79.8% (active); in test [2] (setting [7]) it was 14%; in test [2] (setting [8]), 93% (active); in test [2] (at 50.0 µM), 86% (active). Also, the growth inhibition was 24% in test [3] (setting [7]); 99% (active) in test [3] (setting [8]); 85.4% (active) in test [3] (at 50.0 µM); 17% in test [4] (setting [7]); 87% (active) in test [4] (setting [8]); 64.4% in test [4] (at 50.0 µM). The growth inhibition in test [5] (setting [7]) is 24%; in test [5] (setting [8]) it was 96% (active); in test [5] (at 50.0 µM) it was 79.2% (active); in test [6] (setting [7]) it was 23%; in test [6] (setting [8]) it was 97% (active); in test [6] (at 50.0 µM), 92.3% (active).
`CCCc1cc(-c2ccc(O)c(CCC)c2)ccc1O`: the growth inhibition in test [1] (setting [7]) is 92% (active); in test [1] (setting [8]), 99% (active); in test [1] (at 50.0 µM) it was 99.6% (active); in test [2] (setting [7]), 98% (active); in test [2] (setting [8]), 99% (active); in test [2] (at 50.0 µM), 99.7% (active). The growth inhibition is 90% (active) in test [3] (setting [7]); 99% (active) in test [3] (setting [8]); 99.5% (active) in test [3] (at 50.0 µM); 96% (active) in test [4] (setting [7]); 99% (active) in test [4] (setting [8]); 99.3% (active) in test [4] (at 50.0 µM). The growth inhibition in test [5] (setting [7]) is 99% (active); in test [5] (setting [8]) it was 100% (active); in test [5] (at 50.0 µM), 99.7% (active); in test [6] (setting [7]) it was 96% (active); in test [6] (setting [8]), 99% (active); in test [6] (at 50.0 µM), 99.2% (active).
As for `Cc1ccc(C2=CC(=O)/C(=C\C(=O)c3ccc(Cl)cc3)O2)cc1`, the growth inhibition was 31% in test [1] (setting [7]); 31% in test [1] (setting [8]); 74.9% (active) in test [1] (at 50.0 µM); 28% in test [2] (setting [7]); 28% in test [2] (setting [8]); 55.5% in test [2] (at 50.0 µM). In addition, the growth inhibition in test [3] (setting [7]) is 17%; in test [3] (setting [8]) it was 17%; in test [3] (at 50.0 µM), 71.2% (active); in test [4] (setting [7]), 38%; in test [4] (setting [8]), 38%; in test [4] (at 50.0 µM), 57%. In addition, the growth inhibition in test [5] (setting [7]) is 22%; in test [5] (setting [8]), 22%; in test [5] (at 50.0 µM), 49.5%; in test [6] (setting [7]), 37%; in test [6] (setting [8]), 37%; in test [6] (at 50.0 µM), 58%.
In the case of `NC(=O)c1ccccc1C(=O)O`, the growth inhibition was -6% in test [1] (setting [7]); 7% in test [1] (setting [8]); 12.9% in test [1] (at 50.0 µM); -5% in test [2] (setting [7]); -2% in test [2] (setting [8]); 1.85% in test [2] (at 50.0 µM). For the same compound, the growth inhibition was 0% in test [3] (setting [7]); 2% in test [3] (setting [8]); -36.1% in test [3] (at 50.0 µM); 2% in test [4] (setting [7]); 1% in test [4] (setting [8]); 36.9% in test [4] (at 50.0 µM). Besides, the growth inhibition is 2% in test [5] (setting [7]); 9% in test [5] (setting [8]); 0.6% in test [5] (at 50.0 µM); -5% in test [6] (setting [7]); 5% in test [6] (setting [8]); 5.9% in test [6] (at 50.0 µM).
As to `Cc1[nH]c2c(C)c3c([nH]c4ccc(Cl)cc43)c(C)c2c(=O)c1C`, the growth inhibition in test [1] (setting [7]) is -8%; in test [1] (setting [8]) it was 12%; in test [1] (at 50.0 µM), 61.1%; in test [2] (setting [7]) it was -24%; in test [2] (setting [8]), 0%; in test [2] (at 50.0 µM), 14.2%. For the same compound, the growth inhibition in test [3] (setting [7]) is -14%; in test [3] (setting [8]), 3%; in test [3] (at 50.0 µM), 23.9%; in test [4] (setting [7]), -17%; in test [4] (setting [8]), 6%; in test [4] (at 50.0 µM), 13.7%. Besides, the growth inhibition is -10% in test [5] (setting [7]); -3% in test [5] (setting [8]); 8.65% in test [5] (at 50.0 µM); -19% in test [6] (setting [7]); -2% in test [6] (setting [8]); 39.1% in test [6] (at 50.0 µM).
`O=[N+]([O-])c1ccc(Cl)c(C(Nc2nncs2)Nc2nncs2)c1`: the growth inhibition in test [1] (setting [7]) is -2%; in test [1] (setting [8]) it was 91% (active); in test [1] (at 50.0 µM), 49.1%; in test [2] (setting [7]), 2%; in test [2] (setting [8]), 70% (active); in test [2] (at 50.0 µM) it was 23.9%. Further, the growth inhibition in test [3] (setting [7]) is -3%; in test [3] (setting [8]) it was 61%; in test [3] (at 50.0 µM), 61.7%; in test [4] (setting [7]), 18%; in test [4] (setting [8]), 84% (active); in test [4] (at 50.0 µM), 36.3%. Moreover, the growth inhibition in test [5] (setting [7]) was -5%; in test [5] (setting [8]) it was 92% (active); in test [5] (at 50.0 µM) it was 20.4%; in test [6] (setting [7]) it was -13%; in test [6] (setting [8]) it was 84% (active); in test [6] (at 50.0 µM) it was 51.8%.
